Measurements from publication PMC5540273 (PLoS ONE, 2017).

Key:
Settings in all cases: concentration: 1 μM, replicates: in singlicate; n = 1
ERK1 = tested on: T1, ERK1
T1 construct: gene MAPK3

ERK2 = tested on: T2, ERK2
T2 construct: gene MAPK1

ERK3 = tested on: T3, ERK3
T3 construct: gene MAPK6

ERK4 = tested on: T4, ERK4
T4 construct: gene MAPK4

ERK5 = tested on: T5, ERK5
T5 construct: gene MAPK7

ERK8 = tested on: T6, ERK8
T6 construct: gene MAPK15

ERN1 = tested on: ERN1
FAK = tested on: T7, FAK
T7 construct: gene PTK2

FER = tested on: FER
FES = tested on: FES
FGFR1 = tested on: FGFR1
FGFR2 = tested on: FGFR2
FGFR3 = tested on: FGFR3
FGFR4 = tested on: FGFR4
FGR = tested on: FGR
FLT1 = tested on: FLT1
FLT3-autoinhibited = tested on: FLT3-autoinhibited
FLT3 = tested on: FLT3
FLT4 = tested on: FLT4
FRK = tested on: FRK
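Further: KINOMEscan kinase panel screen.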

SMILES	%Inh (ERK1)	%Inh (ERK2)	%Inh (ERK3)	%Inh (ERK4)	%Inh (ERK5)	%Inh (ERK8)	%Inh (ERN1)	%Inh (FAK)	%Inh (FER)	%Inh (FES)	%Inh (FGFR1)	%Inh (FGFR2)	%Inh (FGFR3)	%Inh (FGFR4)	%Inh (FGR)	%Inh (FLT1)	%Inh (FLT3-autoinhibited)	%Inh (FLT3)	%Inh (FLT4)	%Inh (FRK)
Cc1ccccc1CC(=O)N1CCc2cc(-c3cn(C)c4ncnc(N)c34)ccc21 [GSK2603346]	0%	0%	0%	0%	0%	30%	1%	0%	17%	0%	0%	14%	8%	0%	22%	59%	0%	51%	29%	2%
COc1cccc(CC(=O)N2CCc3cc(-c4cn(C)c5ncnc(N)c45)ccc32)c1 [GSK2608899]	6%	13%	0%	12%	0%	17%	19%	8%	17%	0%	22%	0%	0%	0%	15%	59%	0%	66%	0%	0%
CNc1nccc(-c2ccc3c(N)n[nH]c3c2)n1 [GSK2206003]	3%	0%	0%	32%	9%	28%	4%	0%	25%	1%	41%	5%	11%	2%	29%	49%	14%	50%	5%	6%
CN(C)c1ncnc2nc[nH]c12 [SKF-31736]	0%	0%	0%	0%	0%	14%	48%	0%	0%	0%	0%	0%	0%	0%	0%	0%	0%	0%	0%	0%
O=C(O)C(F)(F)F.O=c1[nH]ccc2nc(N[C@@H]3CCNC3)nc(Nc3ccc4c(c3)S(=O)(=O)CC4)c12 [GSK2181306]	55%	61%	78%	28%	17%	5%	39%	84%	75%	16%	4%	33%	21%	0%	45%	32%	79%	61%	42%	26%
COC(=O)Nc1nc2ccc(Oc3ccc(CC(=O)Nc4cc(C(F)(F)F)ccc4F)cc3)cc2[nH]1 [GW680903]	0%	0%	0%	7%	0%	0%	0%	0%	0%	0%	0%	6%	8%	4%	10%	93%	20%	99.3%	72%	19%
N#CC1(c2cccc(C(=O)Nc3cccc(Oc4ccc5nc(NC(=O)C6CC6)sc5n4)c3)c2)CC1	0%	0%	0%	0%	0%	29%	0%	17%	22%	0%	92.7%	95.3%	70%	70%	88%	98.5%	16%	96%	100%	98%
COC(=O)Nc1nc2ccc(Oc3ccc(NC(=O)Nc4cc(C(F)(F)F)ccc4F)cc3)cc2[nH]1.Cl [GW654607]	0%	6%	16%	0%	0%	97.6%	10%	0%	0%	0%	26%	63%	11%	17%	12%	99.6%	27%	99%	99.9%	94.7%
Cl.O=C(Nc1ccc(Oc2ccc3[nH]c(NC(=O)c4ccco4)nc3c2)cc1)Nc1cc(C(F)(F)F)ccc1F [GW683134]	0%	0%	0%	14%	0%	82%	0%	0%	0%	0%	40%	77%	36%	12%	24%	98.5%	25%	99.4%	99.9%	77%
Cc1ccc(-c2ccc3occ(-c4ccc(S(C)=O)cc4)c3c2)nn1 (stereo not shown)	0%	7%	0%	0%	0%	1%	1%	0%	0%	5%	0%	2%	4%	0%	15%	0%	0%	0%	0%	0%
Cl.Cl.NC(CNC(=O)c1cc(Br)c(-c2ccnc3[nH]ccc23)s1)c1ccccc1 (stereo not shown) [GSK1322949]	4%	0%	4%	27%	0%	24%	13%	83%	10%	0%	45%	39%	26%	29%	14%	64%	1%	90.9%	17%	0%
COc1ccc(C)c(Nc2ccnc(Nc3ccc(-c4cnc[nH]4)cc3)n2)c1.Cl [GW784041]	0%	9%	16%	0%	0%	4%	0%	0%	2%	2%	23%	4%	48%	100%	86%	14%	0%	15%	10%	69%
COc1cccc(C2=C(Nc3cccc(O)c3)C(=O)NC2=O)c1 [SB-390771]	3%	0%	6%	26%	0%	16%	0%	0%	0%	2%	0%	29%	28%	19%	33%	22%	0%	3%	20%	11%
Cc1cc(-c2c(-c3ccc(F)cc3)ncn2CCCN2CCOCC2)nc(N)n1 [SB-222517]	4%	21%	0%	0%	0%	6%	0%	0%	16%	35%	20%	0%	0%	0%	9%	0%	0%	27%	0%	0%
Cc1ccc(NC(=O)c2ccc(Cl)c(Cl)c2)cc1-c1ccc(C(=O)Nc2ccncc2)cc1 [GSK1398460]	5%	2%	0%	13%	0%	0%	0%	0%	34%	0%	0%	0%	14%	6%	26%	70%	14%	5%	57%	82%
CC(C)(C)c1ccc(C(=O)Nc2cn3cc(-n4ccnc4)ccc3n2)cc1	0%	13%	10%	5%	19%	0%	25%	7%	0%	0%	0%	22%	11%	7%	0%	0%	21%	71%	0%	10%
CCNc1nccc(-c2c(-c3ccc(F)cc3)ncn2C2CCN(C)CC2)n1	0%	0%	0%	0%	0%	4%	100%	0%	0%	0%	0%	6%	0%	0%	0%	18%	0%	24%	6%	0%
O=C(Nc1n[nH]c2nc(-c3ccccc3)ccc12)C1CC1 [SB-708999]	0%	3%	46%	0%	0%	99.5%	0%	0%	5%	5%	0%	33%	26%	12%	9%	11%	0%	42%	4%	5%
Fc1cc(Cl)ccc1Nc1ccnc2cc(-c3ccc(CN4CCSCC4)o3)ccc12 [GW560106]	17%	0%	0%	0%	0%	0%	6%	0%	37%	0%	47%	34%	11%	19%	90.8%	87%	0%	72%	91.6%	86%
Cn1cc(-c2ccc3c(c2)CCN3C(=O)Cc2cc(F)cc(C(F)(F)F)c2)c2c(N)ncnc21 [GSK2635225]	15%	0%	0%	24%	0%	8%	6%	11%	34%	0%	26%	0%	11%	33%	35%	39%	13%	90%	30%	18%
